Measurements: PubChem BioAssay AID1159580 (chemical genetic matrix, 2015)
Screen size: about 5,500 compounds; about 2,000 (36%) were called active. About 18% were inconclusive and are not listed. The list shows a part of the results. A number with no mark means an inactive call. Cut-off read from the data, not from the text of the source: active = normalized growth mostly below about 0.91 (no sharp cut-off); inconclusive = no clear call, values can overlap the other calls; inactive = mostly above about 0.92.

Assay: chemical genetic growth profiling, strain panel (AID 1159580);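 note: tested at 20 µM; growth read once vehicle control cultures reached saturation at 30 °C; 1 = growth at the plate median or of vehicle wells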
Conditions: growth OD
[1] = S. cerevisiae deletion strains, locus YDL101C, strain DUN1, stronger effect = lower value
[2] = S. cerevisiae deletion strains, locus YHR030C, strain SLT2, stronger effect = lower value
[3] = S. cerevisiae deletion strains, locus YAL013W, strain DEP1, stronger effect = lower value
[4] = S. cerevisiae deletion strains, locus YDR150W, strain NUM1, stronger effect = lower value
[5] = S. cerevisiae deletion strains, locus YJR075W, strain HOC1, stronger effect = lower value
[6] = S. cerevisiae deletion strains, locus YNL153C, strain GIM3, stronger effect = lower value
[7] = S. cerevisiae deletion strains, locus YNL322C, strain KRE1, stronger effect = lower value
[8] = S. cerevisiae deletion strains, locus YPL241C, strain CIN2, stronger effect = lower value

For `COc1cc(C2SCCS2)cc(Br)c1OC(=O)NC(=O)c1c(Cl)cccc1Cl`, the normalized growth (S. cerevisiae deletion strains, locus YAR019C, strain CDC15, stronger effect = lower value) was 0.965, the normalized growth (S. cerevisiae deletion strains, locus YBL105C, strain PKC1, stronger effect = lower value) was 0.955 and the normalized growth (S. cerevisiae deletion strains, locus YBR135W, strain CKS1, stronger effect = lower value) was 0.968. The normalized growth (S. cerevisiae deletion strains, locus YBR136W, strain MEC1, stronger effect = lower value) was 0.954, the normalized growth (S. cerevisiae deletion strains, locus YBR160W, strain CDC28, stronger effect = lower value) was 0.956 and the normalized growth (S. cerevisiae deletion strains, locus YDL017W, strain CDC7, stronger effect = lower value) was 0.958. The normalized growth (S. cerevisiae deletion strains, locus YDL028C, strain MPS1, stronger effect = lower value) was 0.962, the normalized growth [1] was 0.952 and the normalized growth (S. cerevisiae deletion strains, locus YDL108W, strain KIN28, stronger effect = lower value) was 0.953. For the same molecule, the normalized growth (S. cerevisiae deletion strains, locus YDL132W, strain cdc53, stronger effect = lower value) was 0.962, the normalized growth (S. cerevisiae deletion strains, locus YDL214C, strain PRR2, stronger effect = lower value) was 0.953 and the normalized growth (S. cerevisiae deletion strains, locus YDR052C, strain DBF4, stronger effect = lower value) was 0.966. For the same molecule, the normalized growth (S. cerevisiae deletion strains, locus YDR054C, strain cdc34, stronger effect = lower value) was 0.955, the normalized growth (S. cerevisiae deletion strains, locus YDR226W, strain ADK1, stronger effect = lower value) was 0.937 and the normalized growth (S. cerevisiae deletion strains, locus YDR477W, strain SNF1, stronger effect = lower value) was 0.939. It also gave a normalized growth (S. cerevisiae deletion strains, locus YER123W, strain YCK3, stronger effect = lower value) of 0.936, a normalized growth (S. cerevisiae deletion strains, locus YER133W, strain GLC7, stronger effect = lower value) of 0.936 and a normalized growth (S. cerevisiae deletion strains, locus YFL009W, strain cdc4, stronger effect = lower value) of 0.956. The normalized growth (S. cerevisiae deletion strains, locus YFL029C, strain CAK1, stronger effect = lower value) was 0.974, the normalized growth (S. cerevisiae deletion strains, locus YFR003C, strain YPI1, stronger effect = lower value) was 0.948 and the normalized growth (S. cerevisiae deletion strains, locus YFR019W, strain FAB1, stronger effect = lower value) was 0.966. The normalized growth (S. cerevisiae deletion strains, locus YFR028C, strain CDC14, stronger effect = lower value) was 0.968, the normalized growth (S. cerevisiae deletion strains, locus YGR040W, strain KSS1, stronger effect = lower value) was 0.936 and the normalized growth (S. cerevisiae deletion strains, locus YGR052W, strain FMP48, stronger effect = lower value) was 0.988. For the same molecule, the normalized growth (S. cerevisiae deletion strains, locus YGR092W, strain DBF2, stronger effect = lower value) was 0.919, the normalized growth [2] was 1.15 [resistant] (active) and the normalized growth (S. cerevisiae deletion strains, locus YHR079C, strain IRE1, stronger effect = lower value) was 0.985. It also gave a normalized growth (S. cerevisiae deletion strains, locus YHR082C, strain KSP1, stronger effect = lower value) of 1.06, a normalized growth (S. cerevisiae deletion strains, locus YHR205W, strain SCH9, stronger effect = lower value) of 0.987 and a normalized growth (S. cerevisiae deletion strains, locus YIL147C, strain SLN1, stronger effect = lower value) of 0.963. It also gave a normalized growth (S. cerevisiae deletion strains, locus YJL095W, strain BCK1, stronger effect = lower value) of 0.958, a normalized growth (S. cerevisiae deletion strains, locus YJL128C, strain PBS2, stronger effect = lower value) of 0.916 and a normalized growth (S. cerevisiae deletion strains, locus YJL157C, strain FAR1, stronger effect = lower value) of 0.909. The normalized growth (S. cerevisiae deletion strains, locus YJR016C, strain ILV3, stronger effect = lower value) was 0.966, the normalized growth (S. cerevisiae deletion strains, locus YJR066W, strain TOR1 (second series), stronger effect = lower value) was 0.926 and the normalized growth (S. cerevisiae deletion strains, locus YJR066W, strain TOR1, stronger effect = lower value) was 1.02. The normalized growth (S. cerevisiae deletion strains, locus YKL048C, strain ELM1, stronger effect = lower value) was 0.951, the normalized growth (S. cerevisiae deletion strains, locus YKL067W, strain YNK1, stronger effect = lower value) was 0.943 and the normalized growth (S. cerevisiae deletion strains, locus YKL101W, strain HSL1, stronger effect = lower value) was 0.957. For the same molecule, the normalized growth (S. cerevisiae deletion strains, locus YKL193C, strain SDS22, stronger effect = lower value) was 0.974, the normalized growth (S. cerevisiae deletion strains, locus YKL203C, strain TOR2, stronger effect = lower value) was 0.974 and the normalized growth (S. cerevisiae deletion strains, locus YLR113W, strain HOG1, stronger effect = lower value) was 1. For the same molecule, the normalized growth (S. cerevisiae deletion strains, locus YLR133W, strain CKI1, stronger effect = lower value) was 0.942, the normalized growth (S. cerevisiae deletion strains, locus YLR403W, strain SFP1, stronger effect = lower value) was 0.905 and the normalized growth (S. cerevisiae deletion strains, locus YML070W, strain DAK1, stronger effect = lower value) was 0.962. The normalized growth (S. cerevisiae deletion strains, locus YMR001C, strain CDC5, stronger effect = lower value) was 0.962, the normalized growth (S. cerevisiae deletion strains, locus YMR205C, strain PFK2 (second series), stronger effect = lower value) was 0.954 and the normalized growth (S. cerevisiae deletion strains, locus YMR277W, strain FCP1, stronger effect = lower value) was 0.966. For the same molecule, the normalized growth (S. cerevisiae deletion strains, locus YNL006W, strain LST8, stronger effect = lower value) was 0.967, the normalized growth (S. cerevisiae deletion strains, locus YNL020C, strain ARK1, stronger effect = lower value) was 0.942 and the normalized growth (S. cerevisiae deletion strains, locus YNL161W, strain CBK1, stronger effect = lower value) was 0.951. For the same molecule, the normalized growth (S. cerevisiae deletion strains, locus YNL183C, strain NPR1, stronger effect = lower value) was 0.997, the normalized growth (S. cerevisiae deletion strains, locus YNL207W, strain RIO2, stronger effect = lower value) was 0.964 and the normalized growth (S. cerevisiae deletion strains, locus YNL222W, strain SSU72, stronger effect = lower value) was 0.975. It also gave a normalized growth (S. cerevisiae deletion strains, locus YNL307C, strain MCK1 (second series), stronger effect = lower value) of 0.937, a normalized growth (S. cerevisiae deletion strains, locus YOL078W, strain AVO1, stronger effect = lower value) of 0.96 and a normalized growth (S. cerevisiae deletion strains, locus YOL136C, strain PFK27, stronger effect = lower value) of 0.937. The normalized growth (S. cerevisiae deletion strains, locus YOR061W, strain CKA2, stronger effect = lower value) was 0.934, the normalized growth (S. cerevisiae deletion strains, locus YOR119C, strain RIO1, stronger effect = lower value) was 0.994 and the normalized growth (S. cerevisiae deletion strains, locus YOR231W, strain MKK1, stronger effect = lower value) was 0.993. The normalized growth (S. cerevisiae deletion strains, locus YOR329C, strain SCD5, stronger effect = lower value) was 0.956, the normalized growth (S. cerevisiae deletion strains, locus YPL031C, strain PHO85, stronger effect = lower value) was 0.905 and the normalized growth (S. cerevisiae deletion strains, locus YPL153C, strain RAD53, stronger effect = lower value) was 0.941. The normalized growth (S. cerevisiae deletion strains, locus YPL204W, strain HRR25, stronger effect = lower value) was 0.876, the normalized growth (S. cerevisiae deletion strains, locus YPL209C, strain IPL1, stronger effect = lower value) was 0.963 and the normalized growth (S. cerevisiae deletion strains, locus YPL256C, strain CLN2, stronger effect = lower value) was 1.07. It also gave a normalized growth (S. cerevisiae deletion strains, locus YPR025C, strain CCL1, stronger effect = lower value) of 0.966, a normalized growth (S. cerevisiae deletion strains, locus YPR106W, strain ISR1, stronger effect = lower value) of 0.957 and a normalized growth (S. cerevisiae deletion strains, locus YPR111W, strain DBF20, stronger effect = lower value) of 0.933. It also gave a normalized growth (S. cerevisiae deletion strains, strain NNK1, stronger effect = lower value) of 0.957 and a normalized growth (S. cerevisiae deletion strains, strain TSCII, stronger effect = lower value) of 0.958.
`O=[N+]([O-])c1ccc(NCCCCCO)nc1` gave a normalized growth [3] of 0.988, a normalized growth (S. cerevisiae deletion strains, locus YBR229C, strain ROT2, stronger effect = lower value) of 0.98 and a normalized growth (S. cerevisiae deletion strains, locus YCL061C, strain MRC1, stronger effect = lower value) of 0.977. It also gave a normalized growth [1] of 0.966, a normalized growth (S. cerevisiae deletion strains, locus YDL134C, strain PPH21, stronger effect = lower value) of 0.998 and a normalized growth [4] of 0.975. It also gave a normalized growth (S. cerevisiae deletion strains, locus YEL061C, strain CIN8, stronger effect = lower value) of 1.03, a normalized growth (S. cerevisiae deletion strains, locus YGR078C, strain PAC10, stronger effect = lower value) of 0.987 and a normalized growth [2] of 0.974. The normalized growth (S. cerevisiae deletion strains, locus YHR087W, strain rtc3, stronger effect = lower value) was 1.05, the normalized growth (S. cerevisiae deletion strains, locus YJL187C, strain SWE1, stronger effect = lower value) was 1 and the normalized growth (S. cerevisiae deletion strains, locus YJR043C, strain POL32, stronger effect = lower value) was 0.981. The normalized growth [5] was 1.02, the normalized growth (S. cerevisiae deletion strains, locus YKL190W, strain CNB1, stronger effect = lower value) was 1.01 and the normalized growth (S. cerevisiae deletion strains, locus YLR039C, strain RIC1, stronger effect = lower value) was 0.936. The normalized growth (S. cerevisiae deletion strains, locus YLR058C, strain SHM2 (second series), stronger effect = lower value) was 0.993, the normalized growth (S. cerevisiae deletion strains, locus YLR085C, strain ARP6, stronger effect = lower value) was 0.993 and the normalized growth (S. cerevisiae deletion strains, locus YLR262C, strain YPT6, stronger effect = lower value) was 1.01. The normalized growth (S. cerevisiae deletion strains, locus YML094W, strain GIM5, stronger effect = lower value) was 1.04, the normalized growth (S. cerevisiae deletion strains, locus YMR219W, strain ESC1, stronger effect = lower value) was 1.01 and the normalized growth (S. cerevisiae deletion strains, locus YMR263W, strain SAP30, stronger effect = lower value) was 0.999. It also gave a normalized growth (S. cerevisiae deletion strains, locus YMR307W, strain GAS1, stronger effect = lower value) of 1.07, a normalized growth [6] of 0.986 and a normalized growth (S. cerevisiae deletion strains, locus YNL298W, strain CLA4 (second series), stronger effect = lower value) of 0.967. The normalized growth [7] was 0.992, the normalized growth (S. cerevisiae deletion strains, locus YNR030W, strain Alg12, stronger effect = lower value) was 0.99 and the normalized growth (S. cerevisiae deletion strains, locus YOL006C, strain TOP1, stronger effect = lower value) was 0.955. For the same molecule, the normalized growth (S. cerevisiae deletion strains, locus YPL055C, strain LGE1, stronger effect = lower value) was 1.04, the normalized growth [8] was 0.974 and the normalized growth (S. cerevisiae deletion strains, locus YPR135W, strain CTF4, stronger effect = lower value) was 0.958. It also gave a normalized growth (S. cerevisiae strains, strain wild type, stronger effect = lower value) of 0.996.
With `Nc1nc(SCc2ccc([N+](=O)[O-])cc2)c2ncn([C@@H]3O[C@H](CO)[C@H](O)C3O)c2n1` (stereo partly specified) the normalized growth [3] was 1.01, the normalized growth (S. cerevisiae deletion strains, locus YAL040C, strain CLN3, stronger effect = lower value) was 1.02 and the normalized growth (S. cerevisiae deletion strains, locus YCL061C, strain MRC1 (second series), stronger effect = lower value) was 1. For the same molecule, the normalized growth [4] was 0.994, the normalized growth (S. cerevisiae deletion strains, locus YER002W, strain NOP16, stronger effect = lower value) was 1 and the normalized growth (S. cerevisiae deletion strains, locus YGR229C, strain SMI1, stronger effect = lower value) was 1.04. For the same molecule, the normalized growth [5] was 0.995, the normalized growth [6] was 0.989 and the normalized growth (S. cerevisiae deletion strains, locus YNL175C, strain NOP13, stronger effect = lower value) was 0.996. It also gave a normalized growth (S. cerevisiae deletion strains, locus YNL197C, strain WHI3, stronger effect = lower value) of 1, a normalized growth (S. cerevisiae deletion strains, locus YNL224C, strain SQS1, stronger effect = lower value) of 1 and a normalized growth [7] of 1.02. For the same molecule, the normalized growth (S. cerevisiae deletion strains, locus YOR083W, strain WHI5 (second series), stronger effect = lower value) was 0.998 and the normalized growth [8] was 1.
